Laboratory results as given in the supplement of paper PMC8371130.
Counter-ions that a name gives are not always drawn.

Test system: HL-1
Experiment: relative cell viability (CellTiter-Glo) vs DMSO control (% of DMSO control); higher = more viable cells
Procedure, shortened: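 Cell viability, normalised to vehicle-treated control cells, was read by CellTiter-Glo luminescence. For this, HL-1 mouse atrial cardiomyocytes were plated at 1000 cells per well in 384-well plates alongside compounds at 40, 200, 1000 or 5000 nM in 0.01% DMSO. After a day, plates either spent 48 h in a hypoxic workstation at 1% O2 and then 24 h reoxygenating in a normal incubator, or remained in normoxia for the same period.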

[1] = oxygen condition: hypoxia 48 h (1% O2) + reoxygenation 24 h, 40 nM
[2] = oxygen condition: hypoxia 48 h (1% O2) + reoxygenation 24 h, 200 nM
[3] = oxygen condition: hypoxia 48 h (1% O2) + reoxygenation 24 h, 1000 nM
[4] = oxygen condition: hypoxia 48 h (1% O2) + reoxygenation 24 h, 5000 nM
[5] = oxygen condition: normoxia 72 h, 40 nM
[6] = oxygen condition: normoxia 72 h, 200 nM
[7] = oxygen condition: normoxia 72 h, 1000 nM
[8] = oxygen condition: normoxia 72 h, 5000 nM

Compound	relative cell viability [1]	relative cell viability [2]	relative cell viability [3]	relative cell viability [4]	relative cell viability [5]	relative cell viability [6]	relative cell viability [7]	relative cell viability [8]
CN(C)CCCN1c2ccccc2Sc2ccc(Cl)cc21 [Chlorpromazine]	104	103	106	107	97.1	100	106	117
C[C@H](CS)C(=O)N1CCC[C@H]1C(=O)O [Captopril]	108	103	105	109	105	97.2	106	113
CC[C@H]1OC(=O)[C@H](C)[C@@H](O[C@H]2C[C@@](C)(OC)[C@@H](O)[C@H](C)O2)[C@H](C)[C@@H](O[C@@H]2O[C@H](C)C[C@H](N(C)C)[C@H]2O)[C@](C)(OC)C[C@@H](C)C(=O)[C@H](C)[C@@H](O)[C@]1(C)O [Clarithromycin]	101	101	105	105	100	100	107	108
CCC(C)n1ncn(-c2ccc(N3CCN(c4ccc(OCC5COC(Cn6cncn6)(c6ccc(Cl)cc6Cl)O5)cc4)CC3)cc2)c1=O (stereo unspecified) [Itraconazole]	99.1	101	100	108	103	106	101	107
CCCCCCCN(CC)CCCC(O)c1ccc(NS(C)(=O)=O)cc1 (stereo unspecified) [Ibutilide fumarate]	103	95.7	98.8	92.9	98.3	97.9	97.3	97.6
NC(=O)c1ncn([C@@H]2O[C@H](CO)[C@@H](O)[C@H]2O)c1N [Acadesine]	90.2	102	102	116	103	103	110	117
Cc1nc(Nc2ncc(C(=O)Nc3c(C)cccc3Cl)s2)cc(N2CCN(CCO)CC2)n1 [Dasatinib]	71.8	87.1	80.2	90.2	85.9	88.5	82.1	89.2
CS(=O)(=O)CCNCc1ccc(-c2ccc3ncnc(Nc4ccc(OCc5cccc(F)c5)c(Cl)c4)c3c2)o1 [Lapatinib]	101	97.4	99.7	104	93.2	96.8	94	102
COc1cc2c(cc1OC)C(=O)C(CC1CCN(Cc3ccccc3)CC1)C2 (stereo unspecified) [Donepezil HCl]	106	106	110	106	95.9	102	103	107
CC1=NN(c2ccccc2)C(=O)C1 [Edaravone]	101	97.7	95.2	108	95.7	95.9	98.9	103
Cc1onc(-c2ccccc2Cl)c1C(=O)N[C@@H]1C(=O)N2[C@@H]1SC(C)(C)[C@@H]2C(=O)O [Cloxacillin sodium]	96	106	106	107	101	102	102	100
CN[C@@H]1[C@H](O)[C@H](NC)[C@H]2O[C@@]3(O)C(=O)C[C@@H](C)O[C@H]3O[C@@H]2[C@H]1O [Spectinomycin  hydrochloride]	105	102	102	109	107	86.5	101	101
CCCSc1nc(N[C@@H]2C[C@H]2c2ccc(F)c(F)c2)c2nnn([C@@H]3C[C@H](OCCO)[C@@H](O)[C@H]3O)c2n1 [Ticagrelor]	109	115	108	123	108	108	113	111
CC(C)[C@H](N)C(=O)OCC(CO)OCn1cnc2c(=O)nc(N)[nH]c21 (stereo partly specified) [valganciclovir hydrochloride]	107	107	107	121	108	110	114	115
CC[C@]1(O)C[C@H]2CN(CCc3c([nH]c4ccccc34)[C@@](C(=O)OC)(c3cc4c(cc3OC)N(C=O)[C@H]3[C@@](O)(C(=O)OC)[C@H](OC(C)=O)[C@]5(CC)C=CCN6CC[C@]43[C@@H]65)C2)C1 [Vincristine]	38.3	40.4	44.4	42	32.5	29.1	32.3	41.1
Cc1ccc(Nc2nccc(N(C)c3ccc4c(C)n(C)nc4c3)n2)cc1S(N)(=O)=O [Pazopanib]	104	108	102	116	92.7	102	110	110
CCN1CCN(c2cc(-c3ccc(F)cc3)c3c(n2)CCCCCC3)CC1 [Blonanserin]	101	99.5	91.2	49.4	103	93.3	93.5	51.2
N=C(N)NC(=O)c1nc(Cl)c(N)nc1N [Amiloride hydrochloride]	103	105	100	110	106	105	96.6	109
CN1CCC[C@H]1c1cccnc1 [Nicotine Ditartrate]	97.5	99.9	106	113	104	104	103	109
CCc1ccc(CCOc2ccc(CC3SC(=O)NC3=O)cc2)nc1 (stereo unspecified) [Pioglitazone hydrochloride]	106	97.2	103	106	94.5	97.9	101	103
O=C(O)C1=CO[C@@H](O[C@@H]2O[C@H](CO)[C@@H](O)[C@H](O)[C@H]2O)[C@@H]2C(CO)=CC[C@H]12 [Geniposidic acid]	107	109	110	112	103	120	117	121

Compound	relative cell viability [1]	relative cell viability [2]	relative cell viability [3]	relative cell viability [4]	relative cell viability [5]	relative cell viability [6]	relative cell viability [7]	relative cell viability [8]
CCN(CC)CCOC(=O)C(c1ccccc1)c1ccccc1 [Adiphenine HCl]	99.1	94.2	102	108	101	97.4	101	110
CNC[C@@H](O)c1ccc(O)c(O)c1 [L-Adrenaline]	102	99.7	100	99.2	100	101	95.7	95.4
CN(CCOc1ccc(NS(C)(=O)=O)cc1)CCc1ccc(NS(C)(=O)=O)cc1 [Dofetilide]	102	99.8	99.2	112	101	109	106	107
COc1ccc(CC(C)NCC(O)c2ccc(O)c(NC=O)c2)cc1 (stereo unspecified) [Formoterol hemifumarate]	100	98.7	102	111	104	106	98.9	106
CC1CC(OC(=O)C(O)c2ccccc2)CC(C)(C)C1 (stereo unspecified) [Cyclandelate]	104	106	106	118	103	108	110	115
Nc1ccc(/N=N/c2ccccc2)c(N)n1 [Phenazopyridine HCl]	103	98.3	101	112	104	103	114	108
OCCN1C[C@H](O)[C@@H](O)[C@H](O)[C@H]1CO [Miglitol]	104	104	119	108	101	102	106	117
C[C@](N)(Cc1ccc(O)c(O)c1)C(=O)O [Methyldopa]	105	79.3	104	103	98.8	91.9	102	109
NCCCCCC(=O)O [Aminocaproic acid]	102	102	106	107	106	103	110	112
O=C(c1ccccc1)c1ccc2n1CCC2C(=O)O (stereo unspecified) [Ketorolac]	104	105	104	109	102	98.3	103	111
CC(C)(C)c1ccc(C(O)CCCN2CCC(C(O)(c3ccccc3)c3ccccc3)CC2)cc1 (stereo unspecified) [Terfenadine]	89	102	94.4	79.4	97.4	91.5	76.7	79.7
CN1[C@@H]2CC[C@H]1C[C@@H](OC(=O)c1c[nH]c3ccccc13)C2 [Tropisetron]	99.6	103	100	104	98.7	101	104	66
N[C@H](Cc1ccccc1)C(=O)O [D-Phenylalanine]	103	99.4	109	111	92	101	108	116
CN(C)CCC(c1ccc(Cl)cc1)c1ccccn1 (stereo unspecified) [Chlorpheniramine Maleate]	87.2	101	98.4	117	101	114	105	121
Cc1c(-c2ccccc2)oc2c(C(=O)OCCN3CCCCC3)cccc2c1=O [Flavoxate HCl]	96.7	102	108	108	103	101	106	109
C[C@H](CCC(=O)O)[C@H]1CC[C@H]2[C@@H]3[C@@H](O)C[C@@H]4C[C@H](O)CC[C@]4(C)[C@H]3CC[C@]12C [Ursodiol]	103	106	118	106	99.7	105	119	108
COc1ccc2c(c1)C(=O)N(CCc1ccc(S(=O)(=O)NC(=O)NC3CCCCC3)cc1)C(=O)C2(C)C [Gliquidone]	97.7	108	102	113	96.6	114	110	116
O=S(=O)(O)c1cc(O)ccc1O [Ethamsylate]	105	101	105	109	96.6	101	96.8	107
O=C(Nc1ccc([N+](=O)[O-])cc1Cl)c1cc(Cl)ccc1O [Niclosamide]	10	3.13	58.1	17.5	8.34	2.9	56.2	7.03
COc1ccc2[nH]cc(CCNC(C)=O)c2c1 [Melatonin]	113	105	113	114	108	114	109	119
Oc1ccc(OC2CCCCO2)cc1 (stereo unspecified) [Deoxyarbutin]	103	104	107	113	103	102	113	109
